Shown are actives, neighbours in structure and some others; about 11% of the full set was active somewhere.
MCF10A rerep = inducers of DNA re-replication in MCF 10A breast cells; MCF 10A DNA re-replication, Hoechst nuclear intensity, 48 h; Potency, µM (doses to about 46.1 µM), actives largely listed as activators; hit rate 2.9% among 350,000; AID 624296; also: nearly all actives have a fitted effect of over 50% in size
SW480 rereplic = DNA re-replication induction in SW480 cells. AID 624297. SW480 DNA re-replication, Hoechst DNA content imaging, 48 h. hit rate 1.8% among 340,000. Potency, µM (titrated, usually from 46.1 µM), actives largely listed as activators; also: nearly all actives have a fitted effect of over 55% in size
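DNA re-replication was detected as more nuclei of elevated Hoechst intensity after 48 hr exposure to compound (23 nL pinned per well of 250 cells).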
Gal4-VP16 FLuc = Gal4-VP16 reporter inhibition counter-screen; Drosophila S2 Gal4-VP16 UAS-luciferase, luminescence, 20 h; Potency, µM (top dose mostly 53.6 µM), hits mostly inhibitors; hit rate 3.5% among 310,000;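 also: Gal4-VP16 expression switched on by copper sulfate through the metallothionein promoter; nearly all actives have a fitted effect of over 50% in size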
RORgamma inh = blocks mouse ROR gamma transcriptional activity; P51450; Drosophila S2 Gal4-RORgamma UAS-luciferase reporter, 20 h; Potency, µM (doses to about 53.6 µM), hits mostly inhibitors; hit rate 5.4% among 310,000; AID 2551; also: nearly all actives have a fitted effect of over 60% in size
Target sequence (P51450 whole entry, looked up, the tested form may be a part): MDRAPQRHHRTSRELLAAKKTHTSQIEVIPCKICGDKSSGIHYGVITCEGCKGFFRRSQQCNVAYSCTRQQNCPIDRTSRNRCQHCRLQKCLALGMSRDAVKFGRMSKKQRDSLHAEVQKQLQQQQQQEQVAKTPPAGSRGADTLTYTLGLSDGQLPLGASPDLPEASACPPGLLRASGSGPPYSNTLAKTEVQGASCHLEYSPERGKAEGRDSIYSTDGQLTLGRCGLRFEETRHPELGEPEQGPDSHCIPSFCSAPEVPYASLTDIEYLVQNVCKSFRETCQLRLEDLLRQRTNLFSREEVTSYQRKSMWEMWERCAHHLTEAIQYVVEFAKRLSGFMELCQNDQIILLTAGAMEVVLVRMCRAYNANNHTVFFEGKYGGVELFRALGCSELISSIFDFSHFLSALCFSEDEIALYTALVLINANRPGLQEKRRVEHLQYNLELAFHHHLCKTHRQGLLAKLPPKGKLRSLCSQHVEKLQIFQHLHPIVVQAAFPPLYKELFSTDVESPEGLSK
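A Gal4/UAS one-hybrid system in insect cells: metallothionein-promoter Gal4–ROR gamma fusion plus Photinus luciferase reporter. Copper sulfate 700 uM final, 20 hr ambient incubation, luminescent detection after 10 min with reagent.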
IL-1B inflam inh = inflammasome signaling inhibition, IL-1 beta readout; THP-1 LPS/ATP IL-1B secretion, AlphaLISA, 16 h; hits give low values; activity change, % at 57.5 µM; hit rate 4.7% among 360,000; in the data active = activity change below about -50%; inconclusive = mostly about -30% to -49%
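Secreted IL-1B measured by AlphaLISA bead assay after 16 h compound exposure of THP-1 cells; compounds (final up to 57.5 uM) added 1 h before LPS (250 ng/mL) and ATP (1.25 mM) stimulation; lower signal means less secretion.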
Of the large screens only hits and unclear results are named; the others gave an inactive call. Unless noted, calls follow the shape of the dose curve; as a rule, active = well fitted curve in the direction sought with a large enough effect; inconclusive = small, poorly fitted or top-dose-only effect, or another doubt; inactive = no such curve, though single readings can be large; an effect the other way counts as inactive or inconclusive.

O=C(Nc1nccs1)c1cc(S(=O)(=O)N2CCCCC2)ccc1Cl	none
Cc1cccc(N2CC(C(=O)NC3CCCCCC3)CC2=O)c1C (configuration not stated)	none (no result: Gal4-VP16 FLuc, RORgamma inh)
S=C(N/N=C/c1ccc2ncccc2c1)Nc1ccccc1	Gal4-VP16 FLuc inconclusive, RORgamma inh 1.3µM
O=C(Oc1ccccc1)C1O[C@@H]1c1ccccc1 (some centres not stated)	none (no result: MCF10A rerep, SW480 rereplic, IL-1B inflam inh)
CC1CC(C)(C)NC(=S)N1CC(=O)N1CCN(Cc2ccccc2)CC1 (configuration not stated)	none
Cc1ccc(C(=O)NC2c3ccccc3-c3ccccc32)cc1	SW480 rereplic 13µM, RORgamma inh inconclusive
Cc1cc(-c2cc(-c3ccccc3)on2)nc(NCC2CC2)n1	MCF10A rerep 18µM
CCc1sc(C(C2C(=O)CC(C)(C)CC2=O)C2C(=O)CC(C)(C)CC2=O)cc1[N+](=O)[O-]	MCF10A rerep inconclusive, Gal4-VP16 FLuc inconclusive, IL-1B inflam inh -247.5
C/C(=N\NC(=O)c1ccc2c(c1)OCO2)c1ccc2c(c1)OCO2	none
Fc1ccc(-c2nnn3c2nc(NCc2ccccc2)c2ccccc23)cc1	MCF10A rerep inconclusive, SW480 rereplic inconclusive
COc1ccc(OC)c(NC(=S)NCc2ccccc2OC)c1	RORgamma inh 7.1µM
Nc1c(C(=O)NCCN2CCOCC2)c2nc3ccccc3nc2n1-c1cccc(F)c1	MCF10A rerep 18µM, SW480 rereplic 16µM, IL-1B inflam inh -63
CCCCCCc1cc2cc(C(=O)OCC)c(=O)oc2cc1O	MCF10A rerep inconclusive, SW480 rereplic 1.3µM
COc1ccc(-c2nnc3n2N=C(c2ccc(OC)c(OC)c2)CS3)c(OC)c1	none (no result: MCF10A rerep, SW480 rereplic, IL-1B inflam inh)
CCC(=O)NC(=S)Nc1ccc(OC)cc1OC	Gal4-VP16 FLuc inconclusive, RORgamma inh 11µM
S=C(NCc1ccc(Cl)cc1Cl)Nc1ccccc1	MCF10A rerep inconclusive, Gal4-VP16 FLuc 6.3µM, RORgamma inh 7.1µM
CC(C)C[C@@H](CC(=O)N[C@@H](CCC(=O)O)CC(=O)O)NC(=O)[C@@H]1CNCC[C@H]1NC(=O)C[C@@H](NC(=O)C[C@H](Cc1ccccc1)NC(=O)[C@@H]1CNCC[C@H]1N)C(C)C	none (no result: MCF10A rerep, SW480 rereplic, IL-1B inflam inh)
Cc1ccc(-n2cc(C(=O)c3ccccc3O)cn2)cc1	Gal4-VP16 FLuc inconclusive, RORgamma inh 11µM
Cc1ccc(NC(=O)CCN2CCN(C)CC2)cc1	RORgamma inh inconclusive
CC1=C(C(=O)OCCNC(=O)c2ccccc2O)C(c2ccccc2[N+](=O)[O-])C(C(=O)OCC2CCCO2)=C(C)N1 (configuration not stated)	MCF10A rerep inconclusive, SW480 rereplic inconclusive, RORgamma inh inconclusive, IL-1B inflam inh -58
Cn1ccc2cc(-c3ccc4ncnc(NCc5cccs5)c4c3)ccc21	MCF10A rerep 12µM, SW480 rereplic inconclusive (no result: Gal4-VP16 FLuc, RORgamma inh, IL-1B inflam inh)
CCC(C)CCCCC(=O)N[C@@H](CCN)C(=O)N[C@H](C(=O)N[C@@H](CCN)C(=O)N[C@H]1CCNC(=O)C([C@@H](C)O)NC(=O)[C@@H](CCN)NC(=O)[C@H](CCN)NC(=O)[C@H](CC(C)C)NC(=O)[C@@H](CC(C)C)NC(=O)[C@H](CCN)NC1=O)[C@@H](C)O (some centres not stated)	none (no result: MCF10A rerep, SW480 rereplic, IL-1B inflam inh)
O=C(CCNS(=O)(=O)c1ccc(Cl)cc1)N1CCN(c2ncccn2)CC1	none (no result: Gal4-VP16 FLuc, RORgamma inh)
COc1cccc(/C=C2\CCC(C3CCCC3)C2=O)c1 (configuration not stated)	none
Cc1ccc(NC(=O)c2ccc3ncsc3c2)cc1S(=O)(=O)N(C)C	Gal4-VP16 FLuc 7.1µM, RORgamma inh 7.9µM (no result: MCF10A rerep, SW480 rereplic, IL-1B inflam inh)
O=C(CSc1nnc(-c2ccccc2)o1)Nc1ccccc1F	IL-1B inflam inh inconclusive
COc1cccc(CN2C(=O)NC3(CCCCCC3)C2=O)c1	none
Cc1ccnc(Nc2nc(-c3ccc(F)cc3)cs2)c1	MCF10A rerep inconclusive, Gal4-VP16 FLuc inconclusive, RORgamma inh 11.2µM, IL-1B inflam inh -92.7
CCOC(=O)N1CCN(C(=S)NC(=O)C23CC4CC(CC(C4)C2)C3)CC1	Gal4-VP16 FLuc inconclusive, RORgamma inh 3.5µM
Cc1cccc(-c2n[nH]c(=S)n2/N=C/c2ccc(C)o2)c1	Gal4-VP16 FLuc 11.2µM, RORgamma inh inconclusive
CCOCCn1c(=NC(=O)CSCC(=O)Nc2cc(C)on2)sc2cc(OC)ccc21	none
CN(C)CCOC(=O)c1ccc2[nH]c3c(c2c1)CSCC3	SW480 rereplic 7.3µM, IL-1B inflam inh -74
CC(C)(C)c1[nH]nc2c1C(c1ccco1)C(C#N)=C(N)O2 (configuration not stated)	SW480 rereplic inconclusive, IL-1B inflam inh -67
N=c1c(C(=O)NC2CCCCC2)cc2c(=O)n3ccccc3nc2n1CC1CCCO1 (configuration not stated)	MCF10A rerep inconclusive, SW480 rereplic 18.4µM
